The source of these data is PubChem BioAssay (Tox21).

Results filed as inconclusive are left out. A number with no mark means an inactive call. Active and inactive are the calls of the source. Calls come from the whole dose curve; as a rule, active = well fitted activation curve with a large enough effect in the signal ratio in the repeat runs (not every such curve was filed as active); inconclusive = weak or mixed curves; inactive = flat fitted curve, though single readings scatter; the % refers to the signal ratio.
% is set by controls: 0 for no effect and ±100 for the full control effect.

This experiment is described as follows: qHTS assay to identify small molecule agonists of the TGF-beta/Smad signaling pathway (AID 1346859). Conditions: SBE-bla HEK293T, TGF-beta/Smad beta-lactamase reporter, 5 h; series mostly up to 76.8 µM. The source says:
U.S. Tox21 Program National Center for Advancing Translational Sciences [NCATS] NIH Chemical Genomics Center [NCGC] U.S. Environmental Protection Agency [EPA] National Institutes of Environmental Health Sciences [NIEHS] National Toxicology Program [NTP] U.S. Food and Drug Administration [FDA] Tox21 Assay Overview: Transforming growth factor beta (TGF-beta) superfamily consists of a large number of structurally related dimeric proteins that act as hormones or local mediators in regulating a wide range of biological functions. This superfamily includes TGF-betas themselves, the bone morphogenetic proteins (BMPs) and the activins. These ligands induce oligomerization of serine/threonine receptor kinases and phosphorylate the cytoplasmic signaling molecules of Smad protein family. CellSensor SBE-bla HEK 293T cell line (Life Technologies, Carlsbad, CA), responsive to TGF-beta was used to screen Tox21 10K compound library for identification of agonists/antagonists of the Smad signaling pathway. This cell line contains a beta-lactamase reporter gene under control of the Smad binding element (SBE) stably integrated into HEK 293T cells.
Tox21 Assay Protocol Summary: SBE-bla HEK 293T cells were dispensed at 4,000/well in 6 uL of assay medium into black wall/clear-bottom 1536-well plates using a Multidrop Combi (ThermoFisher Scientific, Waltham, MA) dispenser. After the assay plates were incubated at 37 C and 5% CO2 for an overnight, 23 nL of compounds dissolved in DMSO, positive controls or DMSO only was transferred to the assay plate by a Pintool station (Kalypsys, San Diego, CA). The assay plates were incubated at 37 C and 5% CO2 for 5 hr. One uL of LiveBLAzer B/G FRET substrate (Life Technologies) was added using a Flying Reagent Dispenser (Aurora Discovery, San Diego, CA) and the plates were incubated at room temperature for 2 hr. Fluorescence intensity (405 nm excitation, 460 nm and 530 nm emissions) was measured using an Envision plate reader (PerkinElmer, Shelton, CT).
For the compound `SCc1ccccc1`, the compound was classed as inactive.

In the case of `C#CC(O)(C=CCl)CC` (stereo not given), the call was inactive.

With `CCOP(=S)(S)OCC`, the compound was called inactive.

Consider `CCC[N+](CCC)(CCC)CCC`, for which the compound was called inactive.

With `COc1ccccc1N1CCNCC1`, the call was inactive.

On to `CC(Cc1ccccc1)NCc1ccccc1Cl` (stereo not given), for which the call was inactive.

For `Nc1c(Br)cc(Br)c2c1C(=O)c1ccccc1C2=O`, the activation is -5.21% [at 15.8 µM].

As to `O=C(NC(=O)c1cc(F)c(F)cc1Cl)Nc1cc(F)ccc1N1CCC(C(=O)O)CC1`, the result was inactive.

Turning to `Nc1ccccc1C(=O)OCCc1ccccc1`, the call was inactive.

With `O=[N+]([O-])/C=C/c1ccccc1`, the call was inactive.

As for `CCCCC(CC)CO[N+](=O)[O-]` (stereo not given), the outcome was inactive.

As to `CCCCC#N`, the result was inactive.

Turning to `CCOP(=O)(SC(C)CC)N1CCSC1=O` (stereo not given), the call was inactive.

With `CC(C)c1ccc(OP(=O)(Oc2ccc(C(C)C)cc2)Oc2ccc(C(C)C)cc2)cc1`, the compound was classed as inactive.

Turning to `Nc1cc(Cl)cc(C(=O)O)c1Cl`, the call was inactive.

On to `CC(Oc1cccc(Cl)c1)C(=O)O` (stereo not given), for which the result was inactive.

`CC(C)OC(=O)Cc1ccccc1`: the compound was called inactive.

As for `COP(=O)(OC)OC(Br)C(Cl)(Cl)Br` (stereo not given), the outcome was inactive.

On to `CN1CC[C@]23c4c5ccc(O)c4O[C@H]2[C@@H](O)C=C[C@H]3[C@H]1C5`, for which the outcome was inactive.

With `CCCCCl`, the call was inactive.

As for `O=C(O)C(Cl)(Cl)Br`, the call was inactive.

As to `CC(C)[C@@H](C(=O)O[C@@H](C#N)c1cccc(Oc2ccccc2)c1)c1ccc(Cl)cc1`, the compound was classed as inactive.

Regarding `C1CCNCC1`, the call was inactive.

As for `CCc1ccccc1N`, the outcome was inactive.

With `Cc1ccc2c(C)cccc2c1`, the call was inactive.

In the case of `CCC1CCC(=O)O1` (stereo not given), the compound was called inactive.

Regarding `CN1CC[C@]23c4c5ccc(O)c4O[C@H]2[C@@H](O)CC[C@H]3[C@H]1C5`, the result was inactive.

For `COc1cc(CC#N)cc(OC)c1OC`, the call was inactive.

For `CCOC(=O)NC(O)C(Cl)(Cl)Cl` (stereo not given), the result was inactive.

Regarding `NCCc1cc(O)c(O)cc1O`, the outcome was inactive.

Consider `O=[N+]([O-])c1cc(Cl)c(Cl)cc1Cl`, for which the compound was called inactive.

For the compound `CC1(C)CC(=O)CC(C)(C)N1[O]`, the compound was called inactive.

In the case of `C[N+](C)(C)CC1CO1` (stereo not given), the result was inactive.

In the case of `OCCSSCCO`, the compound was called inactive.

For the compound `O=[N+]([O-])O[C@H]1CO[C@H]2[C@@H]1OC[C@H]2O[N+](=O)[O-]`, the compound was classed as inactive.

`CCCCNC(=O)OCC#CI`: the outcome was inactive.

As for `CCCCOC(=O)CCC(=O)OCCCC`, the outcome was inactive.

Consider `CC(C)(C#N)C(C)(C)C#N`, for which the result was inactive.

As to `CN(C1CCCCC1)C1CCCCC1`, the compound was called inactive.

`CCCN(CCC)c1c([N+](=O)[O-])cc(C(C)C)cc1[N+](=O)[O-]`: the call was inactive.
